From PubChem BioAssay AID1159580 (chemical genetic matrix, 2015)
Several values for one entry are separate records, joined by “and”; a condition that tells them apart may be missing. Equal values may be shown once. Out of some 5,500 compounds screened, about 2,000 (36%) were called active. Another 18% or so got no clear call; they are omitted. Rule as the data show it: active = normalized growth mostly below about 0.91 (no sharp cut-off); inconclusive = no clear call, values can overlap the other calls; inactive = mostly above about 0.92. This is one part of the list.

Experiment: chemical genetic growth profiling, strain panel (AID 1159580);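 also: tested at 20 µM; growth read once vehicle control cultures reached saturation at 30 °C; 1 = growth at the plate median or of vehicle wells; lower values mean less growth of the strain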
Settings: S. cerevisiae deletion strains, growth OD

Measured: normalized growth

CCCc1ncc(C[n+]2ccccc2C)c(N)n1
inactive: locus YAL021C, strain ccr4, hits give low values 0.94 | locus YAL026C, strain drs2, hits give low values 0.999 | locus YAL030W, strain snc1, hits give low values 0.991 | locus YBL061C, strain skt5, hits give low values 0.976 | locus YBR009C, strain hhf1, hits give low values 1.03 | locus YBR021W, strain FUR4, hits give low values 1.06 | locus YBR023C, strain chs3, hits give low values 0.999 | locus YBR171W, strain sec66, hits give low values 0.969 | locus YBR229C, strain ROT2, hits give low values 1 | locus YBR231C, strain swc5, hits give low values 0.966 | locus YBR279W, strain paf1, hits give low values 1.01 | locus YCL011C, strain gbp2, hits give low values 1 | locus YCL016C, strain dcc1, hits give low values 1.01 | locus YCL029C, strain bik1, hits give low values 1 | locus YCL069W, strain vba3, hits give low values 0.981 | locus YCR088W, strain abp1, hits give low values 0.992 | locus YDL005C, strain med2, hits give low values 0.929 | locus YDL035C, strain GPR1, hits give low values 1.01 | locus YDL040C, strain nat1, hits give low values 0.967 | locus YDL074C, strain BRE1, hits give low values 0.99 | locus YDL101C, strain DUN1, hits give low values 1 | locus YDL134C, strain PPH21, hits give low values 0.996 | locus YDL185W, strain tfp1, hits give low values 1.01 | locus YDL192W, strain arf1, hits give low values 0.999 | locus YDR001C, strain nth1, hits give low values 0.987 | locus YDR069C, strain doa4, hits give low values 0.983 | locus YDR101C, strain arx1, hits give low values 1.01 | locus YDR137W, strain rgp1, hits give low values 0.998 | locus YDR159W, strain sac3, hits give low values 0.995 | locus YDR162C, strain NBP2, hits give low values 1.01 | locus YDR195W, strain ref2 0.932 | locus YDR297W, strain sur2, hits give low values 0.999 | locus YDR318W, strain mcm21, hits give low values 0.995 | locus YDR334W, strain swr1, hits give low values 0.992 | locus YDR335W, strain msn5, hits give low values 0.99 | locus YDR388W, hits give low values 0.997 | locus YDR392W, strain spt3, hits give low values 1.08 | locus YDR502C, strain sam2, hits give low values 0.993 | locus YEL003W, strain gim4, hits give low values 0.983 | locus YEL037C, strain rad23, hits give low values 0.984 | locus YEL061C, strain CIN8 (second series), hits give low values 0.988 | locus YEL061C, strain CIN8, hits give low values 1 | locus YER015W, strain faa2, hits give low values 0.992 | locus YER016W, strain bim1, hits give low values 1.02 | locus YER110C, hits give low values 0.99 | locus YER111C, strain swi4, hits give low values 0.983 | locus YER155C, strain BEM2 (second series), hits give low values 0.975 | locus YER155C, strain BEM2, hits give low values 0.991 | locus YER167W, strain BCK2, hits give low values 0.991 | locus YFR010W, strain ubp6, hits give low values 0.99 | locus YGL078C, strain dbp3, hits give low values 0.988 | locus YGL086W, strain mad1, hits give low values 0.984 | locus YGL167C, strain pmr1, hits give low values 0.961 | locus YGL173C, strain kem1, hits give low values 0.947 | locus YGL227W, strain vid30, hits give low values 0.988 | locus YGL240W, strain doc1, hits give low values 0.96 | locus YGL248W, strain PDE1, hits give low values 0.983 | locus YGL253W, strain hxk2, hits give low values 1.01 | locus YGR078C, strain PAC10, hits give low values 0.983 | locus YGR135W, strain pre9, hits give low values 0.984 | locus YGR229C, strain SMI1, hits give low values 0.997 | locus YGR252W, strain gcn5, hits give low values 0.967 | locus YHR013C, strain ard1, hits give low values 0.986 | locus YHR027C, strain rpn1, hits give low values 0.997 | locus YHR030C, strain SLT2, hits give low values 1 and 1.11 | locus YHR079C, strain IRE1 (second series), hits give low values 0.998 | locus YHR079C, strain IRE1, hits give low values 1.04 | locus YHR094C, strain hxt1, hits give low values 0.994 | locus YHR129C, strain ARP1, hits give low values 1 | locus YHR142W, strain chs7, hits give low values 0.976 | locus YHR200W, strain rpn10, hits give low values 0.995 | locus YIL066C, strain RNR3, hits give low values 1.02 | locus YIL073C, strain SPO22, hits give low values 0.975 | locus YIL125W, strain kgd1, hits give low values 0.986 | locus YIR030C, strain dcg1, hits give low values 1.02 | locus YJL092W, strain hpr5, hits give low values 0.959 | locus YJL095W, strain BCK1 (second series), hits give low values 0.95 | locus YJL095W, strain BCK1, hits give low values 1.03 and 1.04 | locus YJL115W, strain asf1, hits give low values 0.981 | locus YJL129C, strain trk1, hits give low values 0.966 | locus YJL134W, strain LCB3, hits give low values 1.01 | locus YJL154C, strain vps35, hits give low values 0.972 | locus YJL164C, strain tpk1, hits give low values 1.01 | locus YJL166W, strain qcr8, hits give low values 0.941 | locus YJL168C, strain set2, hits give low values 1 | locus YJL187C, strain SWE1 (second series), hits give low values 0.988 | locus YJR043C, strain POL32, hits give low values 0.989 | locus YJR066W, strain TOR1, hits give low values 0.993 | locus YJR075W, strain HOC1, hits give low values 0.988 | locus YKL009W, strain mrt4, hits give low values 0.958 | locus YKL068W, hits give low values 0.995 | locus YKL085W, strain MDH1 (second series), hits give low values 0.983 | locus YKL085W, strain MDH1, hits give low values 0.983 | locus YKL160W, strain elf1, hits give low values 0.981 | locus YKL190W, strain CNB1, hits give low values 1.01 | locus YKR001C, strain vps1, hits give low values 1 | locus YKR091W, strain srl3, hits give low values 0.964 | locus YLL001W, strain dnm1, hits give low values 0.931 | locus YLL026W, hits give low values 0.983 | locus YLL041C, strain sdh2, hits give low values 0.991 | locus YLR027C, strain aat2, hits give low values 0.983 | locus YLR039C, strain RIC1, hits give low values 0.944 | locus YLR058C, strain SHM2, hits give low values 1.01 | locus YLR102C, strain apc9, hits give low values 0.995 | locus YLR113W, strain HOG1, hits give low values 1.05 | locus YLR221C, strain rsa3, hits give low values 1.02 | locus YLR258W, strain gsy2, hits give low values 0.991 | locus YLR262C, strain YPT6 (second series), hits give low values 0.951 | locus YLR262C, strain YPT6, hits give low values 0.988 | locus YLR268W, strain sec22, hits give low values 0.985 | locus YLR320W, strain mms22, hits give low values 1.01 | locus YLR330W, strain CHS5, hits give low values 1.01 | locus YLR342W, strain FKS1 (second series), hits give low values 0.999 | locus YLR342W, strain FKS1, hits give low values 0.958 | locus YLR357W, strain rsc2, hits give low values 0.977 | locus YLR370C, strain arc18, hits give low values 0.997 | locus YLR371W, strain rom2, hits give low values 0.996 | locus YLR384C, strain iki3, hits give low values 0.976 | locus YLR418C, strain cdc73, hits give low values 0.977 | locus YML016C, strain PPZ1, hits give low values 1.01 | locus YML032C, strain rad52, hits give low values 0.988 | locus YML120C, strain ndi1, hits give low values 0.98 | locus YML124C, strain tub3, hits give low values 0.989 | locus YMR058W, strain fet3, hits give low values 0.975 | locus YMR078C, strain ctf18, hits give low values 0.999 | locus YMR125W, strain sto1, hits give low values 0.969 | locus YMR129W, hits give low values 0.986 | locus YMR205C, strain PFK2, hits give low values 0.982 | locus YMR223W, strain ubp8, hits give low values 0.997 | locus YMR231W, strain pep5, hits give low values 0.978 | locus YMR307W, strain GAS1, hits give low values 1.06 | locus YNL067W, strain RPL9B, hits give low values 0.992 | locus YNL071W, strain lat1, hits give low values 0.995 | locus YNL153C, strain GIM3, hits give low values 0.987 | locus YNL183C, strain NPR1, hits give low values 0.988 | locus YNL209W, strain ssb2, hits give low values 0.993 | locus YNL233W, strain BNI4, hits give low values 1.01 | locus YNL248C, strain rpa49, hits give low values 0.995 | locus YNL250W, strain rad50, hits give low values 0.994 | locus YNL271C, strain bni1, hits give low values 1 | locus YNL298W, strain CLA4, hits give low values 0.995 | locus YNL307C, strain MCK1, hits give low values 0.992 | locus YNL322C, strain KRE1 (second series), hits give low values 0.961 | locus YNR049C, strain mso1, hits give low values 0.987 | locus YNR052C, strain pop2, hits give low values 0.999 | locus YOL012C, strain htz1 0.884 | locus YOL147C, strain pex11, hits give low values 0.994 | locus YOR001W, strain rrp6, hits give low values 0.979 | locus YOR061W, strain CKA2, hits give low values 1.01 | locus YOR069W, strain VPS5, hits give low values 1 | locus YOR070C, strain gyp1, hits give low values 0.992 | locus YOR080W, strain dia2, hits give low values 0.965 | locus YOR083W, strain WHI5, hits give low values 0.94 | locus YOR106W, strain vam3, hits give low values 0.945 | locus YOR136W, strain idh2, hits give low values 0.983 | locus YOR144C, strain elg1, hits give low values 0.989 | locus YOR184W, strain ser1, hits give low values 0.993 | locus YOR231W, strain MKK1, hits give low values 1.04 | locus YOR265W, strain rbl2, hits give low values 0.987 | locus YOR270C, strain vph1, hits give low values 1 | locus YOR290C, strain snf2, hits give low values 1.01 | locus YOR316C, strain cot1, hits give low values 0.997 | locus YPL051W, strain arl3, hits give low values 0.998 | locus YPL055C, strain LGE1, hits give low values 1.01 | locus YPL078C, strain atp4, hits give low values 0.954 | locus YPL106C, strain sse1, hits give low values 1 | locus YPL240C, strain hsp82, hits give low values 0.985 | locus YPL256C, strain CLN2, hits give low values 1.08 | locus YPR119W, strain clb2, hits give low values 0.998 | locus YPR141C, strain kar3, hits give low values 0.976 | locus YPR163C, strain tif3, hits give low values 0.987 | locus YPR167C, strain met16, hits give low values 0.991 | strain wtn01, hits give low values 0.973
